This passage reports Potency results from PubChem BioAssay (Tox21).

The nature of assay [1]: Nuclear factor erythroid 2-related factor 2/antioxidant responsive element (Nrf2/ARE) small molecule agonists: qHTS cell viability counter screen in human keratinocytes (AID 1919968; active = well fitted curve in the direction sought with a large enough effect in the repeat runs; an effect the other way counts as inactive or inconclusive; also: nearly all actives have a fitted effect of over 55% in size; also: potency is read from the fitted curve at half-maximal effect). A digest of the protocol: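 Cytotoxicity was multiplexed with the Nrf2/ARE luciferase assay in the same wells. Stably transfected HaCaT keratinocytes were treated with test compounds for 23 h at 37 C. Cell viability was then measured by CellTiter-Fluor fluorescence.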
(In qHTS, concentration-response curves come from the screen itself.)

The nature of assay [2]: Nuclear factor erythroid 2-related factor 2/antioxidant responsive element (Nrf2/ARE) small molecule agonists: luciferase reporter gene qHTS assay in human keratinocytes (AID 1919969). Also: nearly all actives have a fitted effect of over 35% in size. Also: potency is read from the fitted curve at half-maximal effect. In general terms: Reporter assays use an easily measured gene product as a stand-in for the process of interest.
The target in assay [3] is KiSS-1 receptor (Homo sapiens) (UniProt Q969F8). In words: Human kisspeptin (KISS1R) small molecule agonists, calcium flux assay in KISS1R-HEK293 cells (AID 1920064; active = well fitted curve in the direction sought with a large enough effect in the repeat runs; an effect the other way counts as inactive or inconclusive). The essentials: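 Agonist activity is monitored as intracellular calcium rise in engineered HEK293 cells carrying human KISS1R. Cells are dye-loaded for 1 h at 37 C before compound addition, and fluorescence is recorded for 3 min.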

Assay [4] is described as follows: G protein-coupled receptor (GPCR) small molecule agonists, calcium flux assay: HEK293 wild type cell line counter screen (AID 1920065). The essentials: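 Seed cells, incubate 18 h (37 C, 5% CO2); add calcium dye, 1 h at 37 C; pin-transfer compounds, ATP control or DMSO; read fluorescence 480/540 nm each second for 3 min.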
(Calcium assays in cells follow changes in intracellular calcium, usually with a dye or a luminescent sensor.)

Assay [5] can be described thus: p53 small molecule agonists, cell-based qHTS assay with human liver microsomes (AID 1963577).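 Also: p53 response element beta-lactamase reporter cells with liver microsomes plus NADPH.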 A digest of the protocol:
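With metabolic activation: human liver microsomes (0.5 mg/mL final) plus NADPH (0.5 mg/mL final) added alongside compounds to p53RE-bla cells; 16 h 37 C exposure; beta-lactamase read by LiveBLAzer fluorescence.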

Assay [6] in a line: p53 small molecule agonists, cell-based qHTS assay with rat liver microsomes (AID 1963578). A digest of the protocol: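 Metabolic activation by rat liver microsomes and NADPH, each 0.5 mg/mL final, added right after compounds to p53RE-bla reporter cells (4,000/well, plated 5 h earlier). 16 h at 37 C, then LiveBLAzer substrate for 2 h at room temperature in the dark; fluorescence read-out.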

Assay [7] in a line: p53 small molecule agonists, cell-based qHTS assay with human liver microsomes: qHTS cell viability counter screen (AID 1963579). Also: nearly all actives have a fitted effect of over 45% in size. Also: potency is read from the fitted curve at half-maximal effect. A digest of the protocol: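 Metabolic activation used human liver microsomes and NADPH, both 0.5 mg/mL final, over 16 hours at 37 C on p53RE-bla cells (4,000/well). Cytotoxicity measured by CellTiter-Glo luminescence, 30 min at room temperature.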

Assay [8] can be described thus: p53 small molecule agonists, cell-based qHTS assay with rat liver microsomes: qHTS cell viability counter screen (AID 1963580). Also: nearly all actives have a fitted effect of over 45% in size. Also: potency is read from the fitted curve at half-maximal effect. A digest of the protocol:
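After the beta-lactamase ratio was read, CellTiter-Glo was added to the same wells and luminescence measured at 30 min; cells had been treated 16 h at 37 C with compounds, rat liver microsomes and NADPH (0.5 mg/mL final each).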

The nature of assay [9]: p53 small molecule agonists, cell-based qHTS assay: qHTS cell viability counter screen (AID 1963581). Also: nearly all actives have a fitted effect of over 45% in size. The essentials: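 Viability was counter-screened in parallel with the p53 agonist reporter by measuring intracellular ATP luminescence in the same HCT-116 p53RE-bla wells after 16 h compound treatment at 37 C.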
The target in assay [10] is 5-hydroxytryptamine receptor 2A (Homo sapiens) (UniProt P28223). In words: 5-hydroxytryptamine receptor 2A (HTR2A) small molecule antagonists, cell-based qHTS assay (AID 1963586). Also: nearly all actives have a fitted effect of over 45% in size. Also: potency is read from the fitted curve at half-maximal effect. The essentials:
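CHO cells stably expressing human HTR2A were plated for 18 h at 37 C, then loaded with calcium dye for 1 h. Compounds were preincubated 5 min at room temperature before DOI (4 nM solution) was added. Kinetic fluorescence was read for 3 min.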

In assay [11] the target is Muscarinic acetylcholine receptor M1 (Homo sapiens) (UniProt P11229). In words: Cholinergic receptor muscarinic 1 (CHRM1) small molecule agonists, cell-based qHTS assay (AID 1963589). Also: nearly all actives have a fitted effect of over 35% in size. A digest of the protocol: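 Cells were plated and incubated 18 h at 37 C/5% CO2, loaded with calcium dye for 1 h at 37 C, then treated with compounds in DMSO. Fluorescence was recorded kinetically at 1 sec intervals.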

Assay [12] addresses 5-hydroxytryptamine receptor 2A (Homo sapiens) (UniProt P28223). In words: 5-hydroxytryptamine receptor 2A (HTR2A) small molecule agonists, cell-based qHTS assay (AID 1963587). Also: nearly all actives have a fitted effect of over 30% in size. Also: potency is read from the fitted curve at half-maximal effect. A digest of the protocol:
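CHO cells stably expressing human HTR2A, plated 18 h, loaded with calcium dye 1 h at 37 C. Agonist mode: compounds added and intracellular calcium fluorescence recorded kinetically for 2 min at 1 sec intervals.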

The target of assay [13] is Muscarinic acetylcholine receptor M1 (Homo sapiens) (UniProt P11229). In words: Cholinergic receptor muscarinic 1 (CHRM1) small molecule antagonists, cell-based qHTS assay (AID 1963588). Also: nearly all actives have a fitted effect of over 40% in size. The essentials:
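Compounds were tested at 15 concentrations in three independent runs. Dye-loaded CHRM1-CHO cells were exposed 5 min at room temperature before stimulation by acetylcholine added at 50nM. Intracellular calcium was read kinetically on FDSS for 3 min.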

For assay [14], the target named is Beta-2 adrenergic receptor (Homo sapiens) (UniProt P07550). In words: Adrenergic beta2 receptor (ADRB2) small molecule antagonists, cell-based qHTS assay (AID 1963592). Also: series mostly up to about 92 µM; nearly all actives have a fitted effect of over 50% in size. The essentials: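 Assay format: CHO-ADRB2 cells, 18-20hr seeding at 37C/5% CO2, then compound plus 1nM isoproterenol agonist mix for 0.5hr RT. Homogeneous time-resolved fluorescence cAMP detection after 1hr, expressed as 665/615 nm ratio.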

Assay [15] concerns the target D(2) dopamine receptor (Homo sapiens) (UniProt P14416). In words: Dopamine D2 receptor (DRD2) small molecule agonists, cell-based qHTS assay (AID 1963594). Also: nearly all actives have a fitted effect of over 35% in size. The essentials: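 HEK293 cells stably expressing human DRD2, pre-treated with PDE inhibitor Ro20-1724 (0.1 mM final) and compound 10 min at room temperature, then stimulated with NKH477 (200nM […]) for 30 min. cAMP read by HTRF (665/620 nm).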

For assay [16] the target is unchanged. In words: Dopamine D2 receptor (DRD2) small molecule antagonists, cell-based qHTS assay (AID 1963595; active = well fitted inhibition curve with a large enough effect in the signal ratio in the repeat runs, with a control signal flat; the % refers to the signal ratio; also: potency is read from the fitted curve at half-maximal effect). A digest of the protocol:
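HTRF cAMP read-out at 665 and 620 nm emission (340 nm excitation). Antagonist mode: compounds were tested against 12 nM quinpirole in DRD2-HEK293 cells, with 200 nM NKH477 raising cAMP and 0.1 mM Ro20-1724 blocking its breakdown.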

Assay [17] is described as follows: p53 small molecule agonists, cell-based qHTS assay (AID 1963582; active = well fitted activation curve with a large enough effect in the signal ratio in the repeat runs, not every such curve was filed as active; the % refers to the signal ratio). A digest of the protocol: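 Cells carrying a p53-responsive bla reporter are treated with test compounds for 16 h at 37 C; beta-lactamase activity is then detected with LiveBLAzer B/G FRET substrate after 2 h at room temperature.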
Assay [18] can be described thus: cAMP Responsive Elements (CRE) small molecule agonists, cell-based qHTS assay (AID 1963590). The essentials:
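Cells carrying a CRE-driven beta-lactamase reporter (HEK 293T) are seeded, incubated overnight (18 h), and treated with test compounds for 3 h at 37 C; reporter activity is then detected with a FRET substrate after 2 h at room temperature.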

A short description of assay [19]: cAMP Responsive Elements (CRE) small molecule antagonists, cell-based qHTS assay (AID 1963591; active = well fitted inhibition curve with a large enough effect in the signal ratio in the repeat runs, not every such curve was filed as active; the % refers to the signal ratio). The essentials:
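Cells (CRE-bla HEK 293T, DMEM with 10% dialyzed FBS and 25 mM HEPES) are seeded and incubated 18 h. Compounds are added with NKH477 agonist at 0.25 uM final for 3 h, then FRET substrate for 2 h.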

Assay [20] addresses Beta-2 adrenergic receptor (Homo sapiens) (UniProt P07550). In words: Adrenergic beta2 receptor (ADRB2) small molecule agonists, cell-based qHTS assay (AID 1963593).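 Also: CHO cells stably overexpressing human ADRB2.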 A digest of the protocol: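 CHO cells stably over-expressing ADRB2 were plated overnight at 37C, then dosed with compounds plus a stimulation mix containing 100uM IBMX and 25uM Ro-20-1724 for 0.5hr at room temperature. cAMP was measured by HTRF competition, 1hr.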

Results filed as inconclusive are left out. The source made the active and inactive calls. Unless noted, calls follow the shape of the full dose curve. Square brackets hold non-standard residues; d marks the D form. Peptide text beside a SMILES is read from it. pGlu = O=C1CC[C@@H](C(=O)O)N1

Sequence of 5-hydroxytryptamine receptor 2A (Homo sapiens) (P28223 whole entry, looked up): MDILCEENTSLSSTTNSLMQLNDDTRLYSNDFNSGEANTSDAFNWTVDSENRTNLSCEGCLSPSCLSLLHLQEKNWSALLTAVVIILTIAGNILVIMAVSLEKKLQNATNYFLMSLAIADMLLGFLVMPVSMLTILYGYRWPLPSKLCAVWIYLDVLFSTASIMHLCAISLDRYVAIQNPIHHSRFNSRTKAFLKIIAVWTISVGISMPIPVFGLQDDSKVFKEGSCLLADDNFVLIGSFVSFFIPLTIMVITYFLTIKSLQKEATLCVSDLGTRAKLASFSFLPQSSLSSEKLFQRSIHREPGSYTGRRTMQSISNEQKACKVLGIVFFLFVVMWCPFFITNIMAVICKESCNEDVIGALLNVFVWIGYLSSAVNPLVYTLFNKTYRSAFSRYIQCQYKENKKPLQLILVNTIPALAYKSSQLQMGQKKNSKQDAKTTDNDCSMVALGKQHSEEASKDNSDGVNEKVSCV
Sequence of D(2) dopamine receptor (Homo sapiens) (P14416 whole entry, looked up): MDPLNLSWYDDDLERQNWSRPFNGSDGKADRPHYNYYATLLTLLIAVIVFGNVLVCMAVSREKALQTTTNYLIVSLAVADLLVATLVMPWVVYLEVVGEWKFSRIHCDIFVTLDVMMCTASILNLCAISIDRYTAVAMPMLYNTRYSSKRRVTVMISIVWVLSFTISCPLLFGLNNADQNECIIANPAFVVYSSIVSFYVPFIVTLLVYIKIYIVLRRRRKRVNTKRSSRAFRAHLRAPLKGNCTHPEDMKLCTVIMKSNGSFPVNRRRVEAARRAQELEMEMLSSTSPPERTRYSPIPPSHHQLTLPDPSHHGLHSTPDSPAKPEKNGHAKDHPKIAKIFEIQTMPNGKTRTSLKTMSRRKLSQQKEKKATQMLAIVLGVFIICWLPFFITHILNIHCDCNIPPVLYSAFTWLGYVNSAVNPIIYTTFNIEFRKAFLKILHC
Sequence of Muscarinic acetylcholine receptor M1 (Homo sapiens) (P11229 whole entry, looked up): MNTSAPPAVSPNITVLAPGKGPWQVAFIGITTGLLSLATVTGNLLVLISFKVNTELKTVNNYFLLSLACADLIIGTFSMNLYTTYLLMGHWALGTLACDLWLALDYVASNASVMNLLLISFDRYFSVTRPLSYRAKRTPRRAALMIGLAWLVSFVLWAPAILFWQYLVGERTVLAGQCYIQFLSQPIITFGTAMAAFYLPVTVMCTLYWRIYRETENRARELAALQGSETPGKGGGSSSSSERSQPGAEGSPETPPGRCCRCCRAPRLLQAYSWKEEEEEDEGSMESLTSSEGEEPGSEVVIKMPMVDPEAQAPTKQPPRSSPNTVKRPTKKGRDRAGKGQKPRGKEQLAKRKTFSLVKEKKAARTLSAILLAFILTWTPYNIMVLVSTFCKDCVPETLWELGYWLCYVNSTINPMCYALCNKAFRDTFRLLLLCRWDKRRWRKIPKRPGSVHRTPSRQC
Sequence of KiSS-1 receptor (Homo sapiens) (Q969F8 whole entry, looked up): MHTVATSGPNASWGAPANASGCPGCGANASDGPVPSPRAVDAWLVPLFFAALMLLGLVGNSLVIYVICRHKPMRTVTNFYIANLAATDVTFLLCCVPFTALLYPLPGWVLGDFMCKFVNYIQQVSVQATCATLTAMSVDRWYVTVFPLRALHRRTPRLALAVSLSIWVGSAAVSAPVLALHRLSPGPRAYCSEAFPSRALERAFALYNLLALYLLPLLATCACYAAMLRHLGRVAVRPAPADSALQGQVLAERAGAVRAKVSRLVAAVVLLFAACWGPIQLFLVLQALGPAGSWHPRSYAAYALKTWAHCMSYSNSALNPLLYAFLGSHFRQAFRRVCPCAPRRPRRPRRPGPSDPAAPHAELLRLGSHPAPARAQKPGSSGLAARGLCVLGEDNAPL
Sequence of Beta-2 adrenergic receptor (Homo sapiens) (P07550 whole entry, looked up): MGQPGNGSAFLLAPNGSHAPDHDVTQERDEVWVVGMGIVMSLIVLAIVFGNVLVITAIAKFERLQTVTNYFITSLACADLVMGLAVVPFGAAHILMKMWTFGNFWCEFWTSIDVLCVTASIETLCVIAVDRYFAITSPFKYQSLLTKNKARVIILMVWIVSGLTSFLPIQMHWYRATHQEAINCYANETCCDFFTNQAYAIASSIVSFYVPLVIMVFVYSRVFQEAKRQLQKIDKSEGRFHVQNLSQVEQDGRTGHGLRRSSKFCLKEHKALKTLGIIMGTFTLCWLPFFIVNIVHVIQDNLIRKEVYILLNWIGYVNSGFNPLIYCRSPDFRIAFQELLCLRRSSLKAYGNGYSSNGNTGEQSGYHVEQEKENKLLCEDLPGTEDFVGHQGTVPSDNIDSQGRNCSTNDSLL

Take `CN[C@H]1CC[C@@H](c2ccc(Cl)c(Cl)c2)c2ccc(S(N)(=O)=O)cc21`: in [1], the Potency was 61.1 µM (active). Moreover, the Potency entry in assay [2], in [3], in assay [4], in assay [5], in assay [6] and in assay [7] was “inactive” in each case. Besides, the Potency result in [8], in assay [9], in [10] and in assay [11] was “inactive” each time.

As for `COCC(=O)O[C@]1(CCN(C)CCCc2nc3ccccc3[nH]2)CCc2cc(F)ccc2[C@@H]1C(C)C`, the Potency in [1] was 23.7 µM (active); in assay [10], 5.16 µM (active). Moreover, the Potency result in assay [2], in assay [3], in assay [4], in assay [5], in assay [6] and in [7] was “inactive” each time. Besides, the Potency result in [12], in [13], in [11], in [14], in assay [15] and in assay [16] was “inactive” each time.

Consider `COc1cc(NS(=O)(=O)c2ccc(N)cc2)nc(C)n1`, for which the Potency result in assay [1], in [2], in assay [3], in [4], in assay [5] and in assay [7] was “inactive” in each case. For the same molecule, the Potency result in [8], in assay [9], in [17], in assay [10], in assay [12] and in assay [13] was “inactive” throughout. The Potency result in assay [11], in [18], in [19], in assay [14], in assay [20] and in [15] was “inactive” each time. Also, the Potency entry in assay [16] was “inactive”.

In the case of `CCNC(=O)[C@@H]1CCCN1C(=O)[C@H](CCCN=C(N)N)NC(=O)[C@H](CC(C)C)NC(=O)CNC(=O)[C@H](Cc1ccc(O)cc1)NC(=O)[C@H](CO)NC(=O)[C@H](Cc1c[nH]c2ccccc12)NC(=O)[C@H](Cc1cnc[nH]1)NC(=O)[C@@H]1CCC(=O)N1` ([pGlu]HWSYGLRP-NHEt), the Potency entry in [1], in assay [2], in assay [3], in [4], in assay [5] and in assay [6] was “inactive” throughout. Besides, the Potency result in assay [7], in [8], in assay [9], in [17], in assay [18] and in [19] was “inactive” in each case. The Potency entry in assay [14], in [15] and in [16] was “inactive” in each case.

Consider `CCCCCCCCn1sc(Cl)c(Cl)c1=O`, for which the Potency in assay [1] is 13.7 µM (active); in assay [2], 4.86 µM (active); in assay [7], 36.3 µM (active); in assay [8], 36.3 µM (active); in assay [12], 43.6 µM (active); in assay [16], 27.3 µM (active). The Potency entry in [3], in [4], in assay [5], in [6], in assay [13] and in [11] was “inactive” throughout. Further, the Potency entry in assay [14], in assay [20] and in assay [15] was “inactive” each time.

`CCCC(=O)OCCc1ccccc1`: the Potency result in assay [1], in [2], in assay [3], in [4], in assay [5] and in assay [6] was “inactive” throughout. Also, the Potency result in [7], in assay [8], in [17], in assay [10], in assay [13] and in assay [18] was “inactive” throughout. Besides, the Potency result in [19], in [14] and in assay [15] was “inactive” each time.

Regarding `C[Si](C)(C)O[Si](O)(O)O`, the Potency result in [1], in [2], in assay [3], in assay [4], in [7] and in [8] was “inactive” in each case. Further, the Potency entry in assay [9], in assay [10], in assay [12], in assay [13], in assay [11] and in assay [18] was “inactive” in each case. Further, the Potency entry in [19], in assay [14], in [15] and in assay [16] was “inactive” throughout.

Consider `CCOC(=O)CC(C)C`, for which the Potency result in assay [1], in assay [2], in [3], in assay [4], in assay [7] and in [8] was “inactive” each time. Besides, the Potency entry in assay [9], in assay [10], in assay [12], in [13], in assay [11] and in assay [18] was “inactive” in each case. The Potency entry in assay [19], in assay [14], in assay [15] and in assay [16] was “inactive” throughout.
